Experimental data: the supplement of paper PMC6555819

Legend:
Assay in all cases: PBM binding z-score (relative to random genomic background probes); higher = stronger binding; sequences stand for … in GC…GCGATTGACAGCGTAGAATGAAGG
[1] = test system: PPARg:RXRa DBDmut IVT, anti-RXR (DBD mutation: RXRa K156A/R161A, NR concentration 270 nM, RXRa partner concentration 90 nM)
In short: (§1)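 Each nuclear receptor dimer, without ligand, was incubated for 1 h on custom Agilent 4×180K protein-binding microarrays. Binding was detected with antibodies against each partner (one per run), and scanned fluorescence was regression-normalized. The binding z-scores are referenced to random human genomic background probes.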

[2] = test system: PPARg:RXRa IVT, anti-PPARg (NR concentration 270 nM, RXRa partner concentration 90 nM)
In short: as §1

[3] = test system: PPARg DBDmut:RXRa IVT, anti-PPARg (DBD mutation: PPARg1 K132A/R137A, NR concentration 270 nM, RXRa partner concentration 90 nM)
In short: as §1

[4] = test system: PPARg DBDmut IVT, anti-PPARg (DBD mutation: PPARg1 K132A/R137A, NR concentration 270 nM)
In short: as §1

[5] = test system: PPARg homodimer (NR concentration 180 nM)
In short: as §1

[6] = test system: PXR:RXRa (NR concentration 270 nM, RXRa partner concentration 90 nM)
In short: as §1

[7] = test system: PXR homodimer (NR concentration 270 nM)
In short: as §1

[8] = test system: RARa:RXR (NR concentration 270 nM, RXRa partner concentration 90 nM)
In short: as §1

[9] = test system: RARa homodimer (NR concentration 270 nM)
In short: as §1

[10] = test system: RARb:RXRa (NR concentration 270 nM, RXRa partner concentration 90 nM)
In short: as §1

Sequence	PBM binding z-score [1]	PBM binding z-score [2]	PBM binding z-score [3]	PBM binding z-score [4]	PBM binding z-score [5]	PBM binding z-score [6]	PBM binding z-score [7]	PBM binding z-score [8]	PBM binding z-score [9]	PBM binding z-score [10]
CAAACTAGGTCACGAAAGGTCAAAGTCGAATGAC	8.54	9.04	3.28	2.22	5.79	7.14	2.95	7.8	3.54	5.84
CCGACTGGGGCAGAAACGTTACCATACCATCCGG	1.22	0.558	-0.521	-0.904	-0.18	-0.851	-0.758	-0.735	0.0145	-0.053
CCTCGGAGGACAACAGGAGGTCAGTGCTGCCAGA	-0.0147	0.469	-1.04	-1.78	0.702	1.78	0.131	2.05	0.116	2.92
CCTTACGGGTCACTCCCGGTTATAGCATCGGAGT	2.29	3.2	-0.351	0.418	2.11	3.32	0.36	3.34	1.06	3.65
CCTACTGGGCCATTCCGAGGTCATTGATCATATG	4.18	4.34	0.312	-0.485	1.24	4.4	4.22	3.88	0.0189	2.63
ATCTCTAGGTAACCAAGTTCAGTGGATGCCGAAC	3.66	2.83	0.893	0.352	0.334	1.94	1.5	0.454	0.529	1.18
TAGTCTAGGTCATGCGGGCCAGTATAGTGTCGGC	5.79	6.05	2.08	2.16	1.27	1.58	0.355	2.07	0.351	3.85
AGTCAAAGATCACTAGGTAACGTAAGATTCAGCT	1.14	2.97	0.137	0.156	0.697	-0.103	0.0772	0.125	0.459	0.233
ATATGTAGGCTACATCCGGGTCATTCAGGCTATG	5.71	5.66	1.96	1.11	0.66	2.34	1.04	2.51	0.115	1.27
CGTCAAAGTTCAACTAAGCTAACGTAAAGCACGC	0.667	1.69	1.11	1.29	3.28	4.69	4.44	3.82	2.34	5.31
ATCGAAAGGTCGTGATGTGAGTATACAGAAAGGC	-0.177	1.63	1.58	1.08	1.07	2.71	0.368	3.38	0.598	3.68
CGAACTAGGTCATTGACAGGACAGTGAATAGTAA	8.1	8.32	2.23	1.53	1.77	1.89	0.245	2.44	0.499	3.79
AGTCAAAGTTCAGGACGAGGTAACGTGAAGCACG	-0.189	2.06	0.679	0.0315	1.48	2.72	0.947	2.65	1.04	4.51
CCGAGTCGGTTATGGGGCATTCAGGCAACGGTGA	0.293	0.608	-1.56	-1.49	0.196	-0.541	-0.48	-0.567	-0.241	0.404
CCTAGCAGGCCAATCTGGGTCCCTCAAGGCTTGA	1.13	0.925	-1.33	-1.81	-1.12	-0.641	-0.809	-0.522	-0.809	0.0212
GGAACGAGGGCAATCGAGTTGATAGCATGGCGAT	3.45	2.82	-0.0288	-1.1	-0.25	3.29	0.305	0.677	-0.463	1.6
AATACAGGGTCACTATGCCAGAGTAGGTACGAAT	3.26	4.74	1.77	1.8	1.62	2.9	0.523	3.67	1.11	4.01
CAGCCTAGGTCACGGCCAGTATAGGAGGAACGTT	3.65	4.36	0.0261	-0.166	1.71	2.34	-0.132	3.45	0.239	4.6
CTCGAAAGGTCGTGCTCAGGAGAGTATACCAAAC	0.885	1.49	0.0921	0.34	0.909	2.6	0.45	3.47	0.362	3.87
CCTTACGGGTCACTGACAGTTTATAGCATTTGGA	3.68	3.57	0.77	0.36	2.21	4.38	0.495	4.35	1	3.9
CCAGACAGGTGAGACGGTAACTCAGCCTCGATTA	1.25	0.131	0.0493	-0.407	1	-0.403	0.193	-0.309	0.615	0.413
TGTCAAAGTTCAAAGGGAACGTAAGTATCCACAC	-0.458	3.95	2.37	1.56	4.11	4.92	4.8	4.2	1.6	4.93

Sequence	PBM binding z-score [1]	PBM binding z-score [2]	PBM binding z-score [3]	PBM binding z-score [4]	PBM binding z-score [5]	PBM binding z-score [6]	PBM binding z-score [7]	PBM binding z-score [8]	PBM binding z-score [9]	PBM binding z-score [10]
GCTGCTAGGTCAACTGATAGTCAGCTAAAGCTCG	4.86	4.12	0.166	-1.36	0.644	1.05	-0.294	2.13	-0.287	4.09
AGAACGAAGGCAATGAGTTGATAGCACGGGTGGC	-0.602	-0.376	0.0932	-0.515	-1.7	-0.512	-0.132	-0.69	-0.881	-0.477
CGTCAAAGTTCTACTAAGGTAACGTAAAGCACGC	0.0553	0.848	0.246	0.834	0.249	0.134	-0.028	0.398	-0.131	0.603
ATATGTATGTTAAGGGTCATTCAGGTTGGTTCGC	3.13	4.91	2.02	1.65	2.83	4.73	2.03	4.22	1.18	3.31
CCTACTGGGCCATCAGGTCATTAATATCAACGTT	4.28	5.01	0.502	0.269	2.46	1.25	0.741	1.51	0.585	1.94
TCTAGTTGGTCACAGGTCACACACTCGAAATGCG	3.01	4.53	1.58	1.96	2.52	3.06	0.924	3.51	1.49	3.33
TCATATAGGTAATACAGGTGAAATTCGGCATCTA	3.87	2.95	1.39	1.39	1.02	0.776	0.431	1.2	1.76	0.602
ACTAGCAGGCCGAGTTTGGGTCACTCAAACAAAG	-0.462	0.793	-0.125	-0.727	-0.382	0.617	-0.458	1.21	-1.01	1.29
ACTTCCGGGTCAACGAGGTTATAGCACGCGTATA	4.21	5.27	1.78	0.785	3.05	4.91	6.49	4.87	0.82	3.97
ACCGACAGGTGAGTGAAGGTAACTCAGCTGGACG	0.224	0.64	0.0319	-0.41	-0.391	-0.571	-0.481	-0.0449	-0.642	0.605
CGTACTAGGTCAAGGACAGTGAATCTCCGCACGC	7.55	7.47	2.25	1.3	2.34	1.19	0.03	2	1.16	4
CCTCGGAGGACAGCAGGTCAGAGCTGTCCGCTTT	-0.0532	-0.162	-1.57	-1.57	0.113	0.0301	-0.196	0.742	-0.236	2.04
CCGACTGGGGCATATGGTTACCATAAGCCAGCCC	1.89	2.21	-0.616	-1.62	-0.697	-0.746	-0.567	-0.363	-0.355	0.172
TCTATTAGTTGATTAGTGCAACCGAAACAGCGGA	1.81	0.352	1.1	1.5	0.86	0.603	0.441	0.464	1.06	0.332
GCGACTGGGGCATCAGCAGGTTACCTTAACTTAA	3.64	3.03	-1.1	-0.949	0.152	0.367	-0.375	0.558	-0.549	0.828
TCGAGTAGGTTAAGGGCATTCAGAATGGCGTCGA	2.73	2.37	-0.645	-1.04	0.261	0.999	0.373	0.821	-0.417	2.03
CTCGAAAGGTCGTGCTCAGGTGGGTATACCAAAC	0.456	1.65	0.375	0.179	1.84	3.14	0.555	3.84	0.327	3.9
AGAATCAGGTTACCAAAGATCAGGGAAACGCTTG	3.77	3.08	0.88	1.06	0.0981	0.0669	-0.0157	0.359	-0.131	1.08
CCTACTGGGCCAAAAAGGTCATTGGTGCCGATAA	3.78	4.13	-0.644	-0.94	3.28	4.9	5.2	5.26	0.489	4.07
TCAGACAGCTGAAGGTAACTCAGGTACGCAGTCG	1.6	-0.656	-0.951	-0.614	-1.05	0.139	-0.874	0.392	-0.741	-0.0591
TAGCCTAGGTCAGATCGGGCCTGTATACGCTATA	0.244	1.36	-0.328	0.156	0.016	0.238	-0.728	1.22	-0.734	2.8
CCTGGTTGGTCAGGAGGTCACACACCGGATATGA	-0.199	2.62	-0.128	-0.135	2.95	3.98	0.67	4.45	1.25	3.44
